Wnt bcat act – activators of Wnt/beta-catenin signaling. Wnt/beta-catenin reporter cell assay, activator, plate reader. activation, % at 9.35 µM. 300,000 compounds, 1.2% hits. AID 743398; in the data active = activation above about 30%, passing the limit was not always enough;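 also: 0% = neutral control wells and 100% = positive control wells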
HSF-1 act – increases HSF-1 driven luciferase reporter signal | NIH3T3-HGL HSF-1 luciferase reporter, MG132, 8 h; 100% = twice DMSO control signal | activation, % at 9 µM | 300,000 compounds, 1.7% hits | AID 504408;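 active = mean replicate activation of at least 50% with a set share of replicates each reaching 50%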;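 also: 0% = median of the neutral control wells and 100% = twice that signal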
SMARCA2 activ – activators of SMARCA2 function; activation, % at 9.1 µM; 370,000 compounds, 1% hits; MG213 cells, MMTV-luciferase reporter, dexamethasone, overnight; in the data active = activation above about 7.8%;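 also: 0% = vehicle wells and 100% = reference activator wells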
esBAF inh – blocks esBAF chromatin remodeling in mouse ES cells | Bmi1-luciferase knock-in reporter, 24 h; 100% = twice the neutral-well signal | reporter increase, % at 12.5 µM | 350,000 compounds, 2% hits | AID 602393; in the data active = activation above about 40%;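 also: 0% = median of the plate's neutral control wells and 100% = double that signal; a rise in the Bmi1 reporter signal indicates esBAF inhibition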
MITF TRPM1 HTS – activators of MITF-driven TRPM1 promoter activity in SK-MEL-5 cells; SK-MEL-5 TRPM1-promoter luciferase, 24 h; % of positive control, neutral wells = 0; activation, % at 12.5 µM; 300,000 compounds, 0.75% hits;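 active = mean activation of at least 80% with every replicate also reaching 80%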;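 also: 0% = neutral control wells and 100% = parthenolide positive control wells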
HSF1 inh – HSF1 inhibition | NIH3T3-HGL HSE-luciferase, MG132-induced, luminescence 8 h; hits give low values | activity change, negative = inhibition, % at 7.5 µM (by protocol) | 300,000 compounds, 0.77% hits | AID 2098;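 active = more than half of replicate wells show activity change below -50%, luminescence cut by over half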;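 also: luciferase reports HSF-1 transcriptional activity via heat shock element; 0% = median of DMSO wells and -100% = zero luminescence signal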
SMARCA2 conf – SMARCA2 activation, confirmation screen | shares compounds with SMARCA2 activ | MG213 cells, MMTV-luciferase with dexamethasone, luminescence, overnight; MG213 cells expressing E1A, Rb sequestered; DMSO wells 0%, reference activator 100% | activation, % at 9.1 µM | 3,500 compounds, 30% hits | AID 652260;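 active = activation above its plate's cutoff, the mean activation of tested wells plus 3 SD, cut at about 7.9% in these data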
VP16 Luc act – activates GAL4-VP16 luciferase, flagging SMARCA2 activator hits; shares compounds with SMARCA2 activ; HEK293 GAL4-VP16 pG5luc reporter, luciferase luminescence; scaled: DMSO wells 0%, SAHA wells 100%; activation, % at 9.1 µM; 3,500 compounds, 41% hits;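 active = activation above the solvent-only control well mean plus 3 SD, averaged across control plates, cut at about 5.2% in these data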
* hit, by the source's call; ? = inconclusive; · = no result given. Shown are actives, neighbours in structure and some others; about 4.3% of the full set was active somewhere.

SMILES | Wnt bcat act | HSF-1 act | SMARCA2 activ | esBAF inh | MITF TRPM1 HTS | HSF1 inh | SMARCA2 conf | VP16 Luc act
C[C@@H]1CN([C@@H](C)CO)C(=O)c2cccc(NC(=O)C3CCCCC3)c2O[C@@H]1CN(C)Cc1ccc(C(=O)O)cc1 | · | · | · | -4.4 | · | · | · | ·
O=C(N[C@H]1CC[C@H](CCn2cc(C3(O)CCCC3)nn2)O[C@@H]1CO)C1CCOCC1 | · | · | · | 0.2 | · | · | · | ·
O=C(Cn1cnc2ccccc2c1=O)c1ccc2ccccc2c1 | · | 24.6 | -0.1 | 35.2 | 52.2 | 19.4 | · | ·
CCN(CC)S(=O)(=O)c1ccc(NC(=O)CCC2CCCCC2)cc1 | -5.5 | -1.8 | 9.4* | -23.1 | 3.3 | -0.7 | 4.9 | 0.7
CC(C)CC#Cc1cnc2c(c1)C(=O)N([C@H](C)CO)C[C@@H](C)[C@H](CN(C)C(=O)Cc1cccnc1)O2 | · | · | · | 0.1 | · | · | · | ·
NC(=O)c1cc2ccccc2oc1=NCc1ccccc1 | · | 38.8 | 0.1 | 5.9 | 6.7 | 8.1 | · | ·
O=C(Nc1ccc(N2CCOCC2)cc1)c1nc2ccccc2s1 | 18.0 | -24.8 | 12.5* | -46.0 | 36.1 | -3.6 | 8.5* | 11.9*
C=CCn1c(NCc2ccccc2OC)nc2ccccc21 | 1.2 | 6.4 | -0.6 | -1.8 | · | -4.0 | · | ·
Brc1ccc(-c2nnc(-c3ccccc3Br)o2)cc1 | · | 44.5 | 8.4* | 2.4 | 72.0 | 18.3 | 5.8 | 12.6*
CCOC(=O)c1cn2nc(Oc3ccc(C)cc3)ccc2n1 | 20.0 | 13.4 | 14.6* | · | · | 18.3 | 2.3 | 2.4
Cc1ccccc1-c1cc2nc(NCc3ccncc3)n(C)c(=O)c2s1 | 1.1 | · | 11.3* | 23.2 | · | · | 3.3 | 2.8
Cc1ccc(S(=O)(=O)c2nc(-c3ccc(F)cc3)oc2N2CCOCC2)cc1 | 0.0 | 8.7 | 11.5* | -2.8 | 5.3 | -8.7 | -1.9 | -1.0
Cc1cc(NCCN2CCOCC2)c2ccc3ccccc3c2n1 | 57.1* | 1.9 | 11.2* | · | 20.0 | 1.1 | 21.4* | 3.0
COc1cccc(-c2nc(-c3ccccc3)no2)c1 | 1.0 | 19.5 | 8.8* | 1.4 | 24.8 | -2.3 | 8.4* | 13.9*
Cc1cc(OCc2cn3cccnc3n2)ccc1Cl | · | 48.0 | 8.4* | · | 15.5 | 26.0 | 8.5* | 5.6*
COc1ccc(NC(=O)N(C)C[C@H]2Oc3ccc(NS(C)(=O)=O)cc3C(=O)N([C@@H](C)CO)C[C@H]2C)cc1 | · | · | · | 0.7 | · | · | · | ·
CCN(CC)c1ccc(Nc2cc3n(c(=O)n2)CCc2cc(OC)c(OC)cc2-3)cc1 | 3.3 | -10.1 | 14.5* | · | 4.0 | -1.6 | 18.1* | 2.6
Cn1c(SCc2cccc(F)c2)nnc1-c1ccccn1 | · | -1.0 | 9.9* | 22.5 | 44.8 | 4.8 | 6.9 | 6.3*
Cc1cc(NC(=O)c2noc3c2CCc2ccccc2-3)no1 | 10.3 | 1.6 | 0.5 | 40.0 | 25.1 | 1.7 | · | ·
CC(C)CC(NS(=O)(=O)c1ccccc1)C(=O)O (stereo unspecified) | -1.4 | 1.8 | 0.5 | · | · | -3.1 | · | ·
CN(C)c1ccnc(Oc2ccc(Cl)cc2)c1C#N | 14.4 | 22.4 | 0.5 | 28.3 | 48.9 | 12.9 | · | ·
CC(C)CCNC(=O)C(=O)Nc1ccccc1 | 18.7 | 27.2 | 9.1* | ? | 78.2 | -3.7 | 6.4 | 7.2*
Cc1cc(NC(=O)c2ccco2)sc1C | 62.4* | · | 9.1* | 29.4 | 103.6* | · | 12.1* | 11.3*
COc1ccccc1CNC(=O)C[C@H]1CC[C@H]2[C@@H](COC[C@@H](O)CN2C(=O)Nc2ccc(Cl)cc2)O1 | · | · | · | 37.5 | · | · | · | ·
Cc1ccc(S(=O)(=O)N[C@@H]2CC[C@H](CCNS(=O)(=O)Cc3ccccc3)O[C@H]2CO)cc1 | · | · | · | 2.2 | · | · | · | ·
CCN1[C@H](C(=O)NCC(F)(F)F)[C@@H](CO)[C@@H]2Cn3c(ccc(-c4ccccc4)c3=O)[C@@H]21 | · | · | · | 5.5 | · | · | · | ·

Bioassay records (PubChem BioAssay)
